The values below come from PubChem BioAssay (Tox21).

In assay [1] the target is Progesterone receptor (Homo sapiens) (UniProt P06401). Put plainly: qHTS assay to identify small molecule antagonists of the progesterone receptor (PR) signaling pathway (AID 1346795; active means well fitted inhibition curve with a large enough effect in the signal ratio in the repeat runs, not every such curve was filed as active; the % refers to the signal ratio; further: potency means the concentration at half of the fitted maximal effect). The procedure, abridged: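 Stimulus R5020 at 1 nM final; cells HEK293T PR-UAS-bla; medium with 2% charcoal-stripped FBS; compound exposure 16 hr at 37C, 5% CO2; detection by FRET beta-lactamase substrate, 2 hr, room temperature.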
Chain of Progesterone receptor (Homo sapiens) (P06401 whole entry, looked up): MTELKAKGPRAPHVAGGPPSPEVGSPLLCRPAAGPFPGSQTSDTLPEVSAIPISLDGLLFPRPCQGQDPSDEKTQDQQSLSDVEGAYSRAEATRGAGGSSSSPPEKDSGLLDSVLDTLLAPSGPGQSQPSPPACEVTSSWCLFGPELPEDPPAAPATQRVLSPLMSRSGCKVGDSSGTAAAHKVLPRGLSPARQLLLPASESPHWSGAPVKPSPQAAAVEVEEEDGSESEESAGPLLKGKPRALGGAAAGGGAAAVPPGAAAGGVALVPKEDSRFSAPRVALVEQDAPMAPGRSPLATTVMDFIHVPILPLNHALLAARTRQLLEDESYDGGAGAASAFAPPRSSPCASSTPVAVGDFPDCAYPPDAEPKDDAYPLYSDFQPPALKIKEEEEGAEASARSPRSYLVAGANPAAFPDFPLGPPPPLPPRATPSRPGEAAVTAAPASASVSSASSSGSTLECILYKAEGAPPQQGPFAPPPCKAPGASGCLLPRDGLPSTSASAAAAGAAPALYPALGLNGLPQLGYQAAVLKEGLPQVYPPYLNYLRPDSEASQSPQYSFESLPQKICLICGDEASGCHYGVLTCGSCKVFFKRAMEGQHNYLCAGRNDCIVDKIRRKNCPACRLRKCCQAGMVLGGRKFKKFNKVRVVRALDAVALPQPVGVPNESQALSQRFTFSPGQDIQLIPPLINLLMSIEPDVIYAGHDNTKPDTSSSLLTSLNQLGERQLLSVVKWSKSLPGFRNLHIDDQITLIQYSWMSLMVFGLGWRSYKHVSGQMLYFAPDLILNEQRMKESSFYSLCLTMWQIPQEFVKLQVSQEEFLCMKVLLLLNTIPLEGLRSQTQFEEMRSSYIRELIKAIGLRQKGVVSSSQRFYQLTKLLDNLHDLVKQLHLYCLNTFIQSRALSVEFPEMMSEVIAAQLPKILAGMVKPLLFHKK
For orientation: Quantitative high-throughput screening tests each substance at several concentrations.

Assay [2] is described as follows: qHTS assay to identify small molecule antagonists of the progesterone receptor (PR) signaling pathway - cell viability counter screen (AID 1346798). Further: nearly all actives have a fitted effect of over 50% in size. Further: potency means the concentration at half of the fitted maximal effect. On activity change, negative = cytotoxicity: series mostly up to about 92 µM. The procedure, abridged:
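In the same plates used for the beta-lactamase readout, cell viability of compound- and R5020-treated PR-UAS-bla HEK293T cells (16 hr, 37C) was assessed by CellTiter-Glo luminescence.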

Assay [3] in a line: qHTS assay to identify small molecule antagonists of the TGF-beta/Smad signaling pathway - cell viability counter screen (AID 1346824). Further: nearly all actives have a fitted effect of over 50% in size. Further: potency means the concentration at half of the fitted maximal effect. In outline:
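SBE-bla HEK 293T cells, incubated overnight, then compound plus 0.25 ng/mL TGF-beta1 (stock added) for 5 hr at 37 C. Viability was read in the same wells by CellTiter-Glo luminescence after 30 min at room temperature.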

Assay [4] in a line: qHTS assay to identify small molecule agonists of the TGF-beta/Smad signaling pathway - cell viability counter screen (AID 1346829). Further: nearly all actives have a fitted effect of over 45% in size. Further: potency means the concentration at half of the fitted maximal effect. On activity change, negative = cytotoxicity: top concentration of the series differs between compounds. In outline:
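Tox21 qHTS format: SBE-bla HEK 293T cells treated with DMSO-dissolved compounds for 5 hr; CellTiter-Glo luminescence after 30 min at room temperature.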

Assay [5] concerns the target Thyrotropin-releasing hormone receptor (Homo sapiens) (UniProt P34981). Briefly: qHTS assay to identify small molecule agonists of the thyrotropin-releasing hormone receptor (TRHR) signaling pathway (AID 1346891; calls by dose curve; further: series mostly up to about 58 µM). The procedure, abridged:
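Readout was intracellular calcium fluorescence in TRHR-Hek293 cells. Cells were incubated 18 h, dye-loaded 2 h at 37 °C, and treated with compound in agonist mode.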

Assay [6] can be described thus: Human pregnane X receptor (PXR) small molecule agonists, qHTS cell viability counter screen (AID 1346977). Further: nearly all actives have a fitted effect of over 50% in size. Further: potency means the concentration at half of the fitted maximal effect. The procedure, abridged:
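In each well, the PXR reporter HepG2 line was checked for viability: CellTiter-Fluor reagent added 23hr post-dosing, fluorescence read after 1hr incubation at 37C.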

The nature of assay [7]: Caspase-3/7 induction in HepG2 cells by small molecules, qHTS assay (AID 1346978). Further: nearly all actives have a fitted effect of over 15% in size. Further: potency means the concentration at half of the fitted maximal effect. The procedure, abridged:
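Wild-type HepG2 cells, 2,000/well, settled 5 hr at 37 C and 5% CO2, then compound-treated for 17 hr; caspase-3/7 activity read by luminescent Caspase-Glo 3/7 after 30 min at room temperature.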

Assay [8] can be described thus: qHTS assay to identify small molecule agonists of the TGF-beta/Smad signaling pathway (AID 1346859; active means well fitted activation curve with a large enough effect in the signal ratio in the repeat runs, not every such curve was filed as active; the % refers to the signal ratio; further: series mostly up to about 77 µM). In outline: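 Screening used HEK 293T SBE-bla cells at 4,000/well. Test agents: 5 hr, 37 C. Detection: FRET substrate, 2 hr RT, then excitation 405 nm with emissions at 460 and 530 nm.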
The target of assay [9] is Thyrotropin-releasing hormone receptor (Homo sapiens) (UniProt P34981). Briefly: qHTS assay to identify small molecule antagonists of the thyrotropin-releasing hormone receptor (TRHR) signaling pathway (AID 1346877; active means well fitted inhibition curve with a large enough effect in the repeat runs, not every such curve was filed as active; further: series mostly up to about 51 µM). The procedure, abridged:
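Kinetic fluorescence (3 min, 1 s resolution) following stimulation with TRH at 1 nM final; HEK293 cells bearing human TRHR; 5 min compound preincubation at RT; concentration-response over 15 points, triplicates.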

A short description of assay [10]: qHTS assay to identify small molecule agonists of the progesterone receptor (PR) signaling pathway - cell viability counter screen (AID 1346799; calls by dose curve; further: nearly all actives have a fitted effect of over 45% in size; further: potency means the concentration at half of the fitted maximal effect). The procedure, abridged: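 Multiplexed viability read: CellTiter-Glo luminescence, 30 min RT, following LiveBLAzer FRET measurement on PR-UAS-bla HEK293T cells exposed to compounds 16 hr.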

A number with no mark means an inactive call. Results filed as inconclusive are left out. The source made the active and inactive calls. Unless noted, the call rests on the fitted dose curve; in most records, active means well fitted curve in the direction sought with a large enough effect in the repeat runs; inconclusive means weak or mixed curves; inactive means no such curve, though single readings can be large; an effect the other way counts as inactive or inconclusive.
On the % scale 0 is the no-effect control and ±100 the full control effect.

Chain of Thyrotropin-releasing hormone receptor (Homo sapiens) (P34981 whole entry, looked up): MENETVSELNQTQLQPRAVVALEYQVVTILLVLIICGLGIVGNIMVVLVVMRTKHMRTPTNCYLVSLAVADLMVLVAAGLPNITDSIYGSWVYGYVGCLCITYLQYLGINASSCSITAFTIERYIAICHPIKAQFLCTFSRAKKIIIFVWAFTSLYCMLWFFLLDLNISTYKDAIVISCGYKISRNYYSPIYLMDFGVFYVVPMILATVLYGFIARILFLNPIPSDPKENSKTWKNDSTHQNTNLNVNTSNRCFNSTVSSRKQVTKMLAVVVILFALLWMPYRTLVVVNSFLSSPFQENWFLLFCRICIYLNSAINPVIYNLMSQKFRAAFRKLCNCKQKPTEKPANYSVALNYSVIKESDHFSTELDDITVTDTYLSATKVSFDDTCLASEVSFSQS

Consider `CCC(C)(C)c1cc(O)c(C(C)(C)CC)cc1O`, for which the Potency result in [1], in assay [2], in assay [3], in assay [4], in assay [5] and in assay [6] was “inactive” throughout. Moreover, the Potency result in [7] was “inactive”.
On to `COc1cc(C=C2CCC/C(=C\c3ccc(O)c(OC)c3)C2=O)ccc1O`, for which the Potency in assay [1] was 6.68 µM (active). Moreover, the Potency result in assay [3], in assay [4], in [8], in assay [9] and in assay [5] was “inactive” each time.
In the case of `Nc1ncnc2c1ncn2[C@@H]1O[C@H](COP(=O)(O)O)[C@@H](O)[C@H]1O`, the Potency entry in assay [1], in [10], in [3], in assay [4], in [8] and in [9] was “inactive” in each case. The Potency entry in assay [5], in assay [6] and in [7] was “inactive” each time.
Turning to `CN(C)c1ccc(N=Nc2ccccc2C(=O)O)cc1`, the Potency in assay [1] is 15.4 µM (active); in assay [6], 61.1 µM (active). Further, the Potency result in [3], in assay [4], in assay [8], in [9], in [5] and in [7] was “inactive” each time.
Consider `CCOB(OCC)OCC`, for which the Potency entry in assay [1], in assay [2], in [3], in assay [4], in [6] and in [7] was “inactive” throughout.
For the compound `O=C1OC(OC(=O)c2cccnc2Nc2cccc(C(F)(F)F)c2)c2ccccc21` (stereo not given), the Potency entry in assay [1], in [2], in assay [3], in [4], in assay [6] and in [7] was “inactive” each time.
As to `COCC(=O)O[C@]1(CCN(C)CCCc2nc3ccccc3[nH]2)CCc2cc(F)ccc2[C@@H]1C(C)C`, the Potency in assay [1] is 26.6 µM (active); in assay [2], 26.6 µM (active); in assay [6], 23.7 µM (active); in assay [7], 26.6 µM (active). For the same compound, the Potency result in assay [8] and in assay [5] was “inactive” each time.
With `CCCCCCCCCCCCN(CCO)CCO`, the figures for the Potency in assay [1], in [6] and in [7] were 60.9 µM (active), 48.4 µM (active) and 30.5 µM (active), respectively. Moreover, the Potency entry in assay [3], in assay [9] and in assay [5] was “inactive” each time.
With `CCC(=O)OCCc1ccccc1`, the Potency result in [2], in assay [10], in [3], in assay [4], in assay [8] and in [9] was “inactive” in each case. Further, the Potency result in [5], in [6] and in [7] was “inactive” throughout.
As for `C[C@@H]1CC[C@H]2C(C)(C)[C@H]3C[C@@]12CC[C@@]3(C)O`, the Potency entry in [2], in assay [10], in [3], in assay [4], in [8] and in [6] was “inactive” throughout.
With `CC(C)c1cccc(C(C)C)c1N1C(=O)c2ccc(O)cc2C1=O`, the Potency in assay [1] was 6.11 µM (active). Besides, the Potency entry in [3], in assay [4], in assay [9], in assay [5] and in assay [6] was “inactive” throughout.
As for `CCc1ccc(C)nc1`, the Potency entry in assay [2], in [10], in assay [3], in assay [4], in [8] and in assay [6] was “inactive” in each case. The Potency result in assay [7] is “inactive”.
In the case of `CCCCCCCCCCCCCCNCCO`, the Potency result in assay [1], in assay [3], in [4], in assay [8] and in assay [7] was “inactive” throughout.
As to `O=C1c2c(O)ccc(O)c2C(=O)c2c(NCCNCCO)ccc(NCCNCCO)c21`, the values for the Potency in [1], in assay [6] and in assay [7] were 3.35 µM (active), 4.22 µM (active) and 4.22 µM (active), respectively. Further, the Potency result in [3], in assay [9] and in [5] was “inactive” in each case.
On to `C[C@@]12C(=O)OC(=O)[C@]1(C)C1CCC2O1`, for which the Potency in assay [1] is 4.73 µM (active); in assay [6], 0.266 µM (active). In addition, the Potency entry in [4], in assay [8], in assay [9] and in assay [5] was “inactive” each time.
Consider `COc1cc(C(=O)NS(=O)(=O)c2ccccc2C)ccc1Cc1cn(C)c2ccc(NC(=O)OC3CCCC3)cc12`, for which the Potency entry in assay [2], in [10], in assay [3], in assay [4], in [8] and in assay [9] was “inactive” each time. Moreover, the Potency entry in [5], in [6] and in [7] was “inactive” each time.
For the compound `O=S(O)O`, the activity change, negative = cytotoxicity is -0.356% [at 18.9 µM] in [2], -3.11% [at 19 µM] in assay [10], -1.2% [at 15.8 µM] in [4] and 6.89% [at 19 µM] in [6]. Further, the viability change, negative = cytotoxic in assay [3] is 0.444% [at 15.8 µM]. Also, the activation is -2.31% [at 15.8 µM] in assay [8] and 0.0945% [at 11.8 µM] in assay [5]. Besides, in assay [7], the caspase activation is -0.246% [at 19 µM].
Regarding `O=Nc1ccc(NO)cc1`, the Potency result in assay [2], in assay [10], in assay [3], in assay [4], in [8] and in [9] was “inactive” each time. The Potency entry in assay [5], in assay [6] and in assay [7] was “inactive” each time.
Regarding `CCNc1nc(NC(C)CC)nc(OC)n1` (stereo not given), the Potency entry in assay [2], in [10], in assay [3], in assay [4], in assay [8] and in [5] was “inactive” throughout. In assay [7], the Potency entry is “inactive”.
For `COc1nccnc1CC(C)C`, the Potency result in assay [2], in assay [10], in assay [3], in [4], in assay [8] and in assay [9] was “inactive” in each case. The Potency result in assay [5], in [6] and in assay [7] was “inactive” throughout.
Take `COC(=O)CC(C)CCC=C(C)C` (stereo not given): the Potency entry in assay [2], in assay [10], in assay [3], in assay [4], in assay [8] and in assay [5] was “inactive” in each case. Moreover, the Potency result in [6] and in assay [7] was “inactive” in each case.
In the case of `C/C=C/C(=O)Oc1c(CCCCCC(C)C)cc([N+](=O)[O-])cc1[N+](=O)[O-]`, the figures for the Potency in assay [1] and in assay [6] were 19.3 µM (active) and 15.4 µM (active), respectively. Moreover, the Potency result in [9] and in assay [5] was “inactive” throughout.
Regarding `CCN(CC)CCNc1ccc(CO)c2sc3ccccc3c(=O)c12`, the Potency in assay [2] was 15 µM (active); in [10] it was 13.3 µM (active); in assay [6], 7.5 µM (active); in assay [7], 13.3 µM (active). Besides, the Potency entry in assay [3], in assay [4], in [8], in [9] and in assay [5] was “inactive” in each case.
For `C=CC(C)(CCC=C(C)C)OC(=O)/C=C/c1ccccc1` (stereo not given), the Potency result in assay [2], in [10], in [3], in assay [4], in [8] and in [9] was “inactive” in each case. Also, the Potency result in assay [5], in assay [6] and in assay [7] was “inactive” throughout.
With `CCOC(=O)[C@@](C)(N)Cc1ccc(O)c(O)c1`, the Potency result in assay [1], in assay [3], in assay [4], in [9], in assay [5] and in assay [6] was “inactive” in each case. Further, the Potency result in assay [7] is “inactive”.
`O=C(Nc1ccc(Cl)c(Cl)c1)c1cc(Cl)cc(Cl)c1O`: the Potency in [1] was 4.86 µM (active); in assay [3], 19.5 µM (active); in assay [4], 6.92 µM (active); in assay [6] it was 4.86 µM (active). Moreover, the Potency entry in [5] and in [7] was “inactive” throughout.
Turning to `CCN(CC)CCCN(c1ccccc1)C1Cc2ccccc2C1`, the Potency entry in [1], in [3], in assay [4], in assay [8] and in assay [7] was “inactive” throughout. Further, the Potency in assay [6] was 23.7 µM (active).
